MCF10A rerep – A quantitative high throughput screen for small molecules that induce DNA re-replication in MCF 10a normal breast cells | Potency, µM (highest dose often 46.1 µM), for inactives: top-dose activity, positive = re-replication, usual class: activators | hit rate 2.9% among 350,000 | MCF 10A DNA re-replication, Hoechst nuclear intensity, 48 h; note: potency is the fitted concentration of half-maximal effect; % of control where 0% means no effect; nearly all actives have a fitted effect of over 50% in size
SW480 rereplic – A quantitative high throughput screen for small molecules that induce DNA re-replication in SW480 colon adenocarcinoma cells. SW480 DNA re-replication, Hoechst DNA content imaging, 48 h. Potency, µM (highest dose often 46.1 µM), inactives show at the highest dose re-replication activation, usual class: activators. hit rate 1.8% among 340,000. AID 624297, 2012; note: potency is the fitted concentration of half-maximal effect; % of control where 0% means no effect; nearly all actives have a fitted effect of over 55% in size
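250 cells/well; 23 nL cpd via pin tool; 48 hr, 37 C, 5% CO2; Hoechst 40 min; imager read of total nuclear intensity, ex 405/em 500-530 nm.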
uPA surface inh – qHTS for Inhibitors of Cell Surface uPA Generation. hit rate 0.31% among 330,000. Potency, µM (doses to about 38.3 µM), for inactives: at the highest dose activity change, negative = inhibition, usual class: inhibitors. cell surface uPA generation assay, qHTS; active = well fitted inhibition curve with a large enough effect; inconclusive = small, poorly fitted or top-dose-only effect; inactive = no such curve, though single readings can be large or run the other way; tested in mouse RAW 264.7 cells; note: potency is the fitted concentration of half-maximal effect; % is set by controls: 0 for no effect and ±100 for the full control effect; nearly all actives have a fitted effect of over 55% in size
Giardia kill – Small Molecules that selectively kill Giardia lamblia: qHTS | Giardia lamblia trophozoite viability | activity change, % at 7.66 µM, hits read low | hit rate 0.15% among 340,000; in the data active = activity change below about -80%; inconclusive = between about -30% and that limit;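 note: parasites exposed to compound for two days anaerobically before the ATP read; % is set by controls: 0 for no effect and ±100 for the full control effect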
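ATP-content bioluminescence gauges trophozoite survival. Cells (100/well) receive compound and incubate anaerobically for 48 hrs at 37 deg C; detection reagent follows for 15-30 min at room temperature.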
Numbers without * were called inactive; u = inconclusive; x = not tested or not shown; [ ] = dose if it differs, or a comment. Hits are enriched below; roughly 4.3% of the tested compounds scored in any of these assays. Unless noted, calls come from the whole dose curve; as a rule, active = well fitted activation curve with a large enough effect; inconclusive = small, poorly fitted or top-dose-only effect; inactive = no such curve, though single readings can be large or run the other way.

SMILES	MCF10A rerep	SW480 rereplic	uPA surface inh	Giardia kill
CCOc1ccc2ncc(S(=O)(=O)c3ccccc3)c(N3CCN(c4ccccc4)CC3)c2c1	10%	-1%	5%	12
CC[C@]12c3[nH]c4cc(CCC(=O)N(C)C)ccc4c3CCN1C(=O)[C@@H](CC(=O)NCc1ccco1)C[C@@H]2C(=O)N1CCN(C(=O)C2CC2)CC1	-1%	-5%	9%	-6
NS(=O)(=O)c1ccc(CNC(=O)c2ccc(Br)o2)cc1	0%	-9%	4%	11
O=C(Nc1ccccc1C(F)(F)F)NC1(C(=O)N2CCOCC2)CCCCC1	u	u	1%	0
O=S(=O)(c1ccc(F)cc1)N1CCN(C(=S)NC2CC2)CC1	1%	0.58µM*	-1%	7
CN1/C(=C/c2cccc[n+]2C)Sc2ccccc21	9.2µM*	u	u	-3
C[C@@H]1CN([C@@H](C)CO)C(=O)c2cc(NS(=O)(=O)c3cccs3)ccc2O[C@H]1CN(C)Cc1ccc(C(F)(F)F)cc1	-3%	2%	0%	4
COC1C(CO)OC(n2c3c(Cl)cccc3c3c4c(c5c6cccc(Cl)c6[nH]c5c32)C(=O)NC4=O)C(O)C1O (centres undefined)	-5%	1.6µM*	-9%	10
CCOc1ccc(C(=O)CC(Sc2ccc(C)cc2)C(=O)O)cc1 (centres undefined)	u	u	-7%	4
Cc1noc(C)c1COc1ccccc1C(=O)NCCc1ccccc1	5%	-8%	-3%	0
COc1cccc(/C=C/C(=O)NNC(=O)c2ccco2)c1OC	3%	-10%	2.8µM*	u
Cc1ccc(CCNc2ncnc(Cl)c2N)cc1	-1%	9%	-10%	4
O=S(=O)(c1ccc2c(Cl)cccc2c1)N1CCN(c2nc(-c3cccs3)nc3ccccc23)CC1	x	x	x	-7
Cc1ccc(C(C(=O)NC2CCCCC2)N(CC2CCCO2)C(=O)CCCC(=O)Nc2ccccn2)cc1 (centres undefined)	0%	0%	3%	-3
CCCCN1CC(COCc2ccccc2)Oc2cccc(Oc3cc(C)c(C)c(C)c3)c2S1(=O)=O (centres undefined)	-29%	u	15%	-26
O=S(=O)(NC1CC1)c1ccc(S(=O)(=O)N2CCCC3(CCCCC3)C2)cc1	15µM*	u	-14%	9
CC1OC2(C)OC(=N)C1(C#N)C(C#N)(C#N)C2c1ccccc1 (centres undefined)	u	-99%	-3%	6
CC(C)(C)OC(=O)C[C@@H]1C/C=C\C[C@@H](CC(=O)N(CCO)Cc2ccccc2)C(=O)N[C@H](C(C)(C)C)COC1=O	-1%	-16%	11%	8
Cc1cccc(N2CCN(C(=O)COc3ccc4c(C)cc(=O)oc4c3C)CC2)c1C	u	-1%	-2%	-16
Nc1c(N(CCC2=CCCCC2)C(=O)COc2ccc(F)cc2)c(=O)[nH]c(=O)n1Cc1ccccc1	16µM*	-9%	u	-24
Cc1cccc(C2c3[nH]c4ccccc4c3CCN2C(=O)c2cc(CC(C)C)[nH]c(=O)n2)n1 (centres undefined)	5%	24%	-3%	12
Cc1ccc(S(=O)(=O)N(C)C[C@H]2Oc3c(NC(=O)Nc4cccc5ccccc45)cccc3C(=O)N([C@@H](C)CO)C[C@@H]2C)cc1	4%	18%	u	5
N#Cc1sc2nc(-c3ccccc3)cc(C(F)(F)F)c2c1N	4%	2.9µM*	-1%	-12
CN(C)C=Nc1ccc2nc3c(cc2c1)[nH]c1ccccc13	u	u	u	-89*
O=C(CCCCCn1c(=S)[nH]c2ccc(N3CCOCC3)cc2c1=O)NCc1ccc2c(c1)OCO2	u	u	4%	-3
SMILES	MCF10A rerep	SW480 rereplic	uPA surface inh	Giardia kill
CC(=O)c1c(C)[nH]c(-c2ccccc2)c1C	3%	-2%	-6%	8
CCC1(c2ccc(F)cc2)NC(=O)N(CC(=O)Nc2ccc(-c3nc4ccc(C)cc4s3)cc2)C1=O (centres undefined)	u	u	-5%	2
Cc1[nH]c2ccccc2c1C(=O)CCl	10µM*	13µM*	8.9µM*	-23
COc1ccc(-c2cc3ccc(O)cc3oc2=O)cc1	18µM*	18µM*	u	u
CCc1cc2c(C)cc(=O)oc2cc1OC(=O)C1CCCN1C(=O)OC(C)(C)C (centres undefined)	11%	18µM*	4%	0
O=C(NC(Nc1ncc(S(=O)(=O)c2ccc([N+](=O)[O-])cc2)s1)(C(F)(F)F)C(F)(F)F)c1ccc(Cl)cc1	9.2µM*	u	-13%	-4
COCCCNC(=O)/C(C#N)=C/c1c(N2CCN(c3ccccc3)CC2)nc2ccccn2c1=O	21µM*	9.2µM*	-6%	-5
O=C(CC(C(=O)c1ccccc1)c1ccccc1)c1ccccc1 (centres undefined)	8%	-4%	-3%	22

Bioassay records deposited in PubChem BioAssay by National Center for Advancing Translational Sciences (NCATS).
